# RGS16-Gao HTS = regulators of human RGS16-Galphao interaction; bead-based flow cytometry RGS16-Galphao binding, fluorescence; actives lie on both sides; 0.38% of 220,000 active; O15492+P09471; binding response (% of control), % at 10 µM; call rule not given here;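 note: Galphao activated by GDP with aluminum fluoride before binding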
# Target sequence (O15492 whole entry, looked up): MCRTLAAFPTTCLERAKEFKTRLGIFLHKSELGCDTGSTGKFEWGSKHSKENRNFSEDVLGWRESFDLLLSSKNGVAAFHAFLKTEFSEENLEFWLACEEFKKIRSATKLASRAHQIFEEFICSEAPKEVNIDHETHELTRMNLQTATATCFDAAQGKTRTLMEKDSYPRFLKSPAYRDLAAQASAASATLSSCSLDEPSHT
# Target sequence (P09471 whole entry, looked up): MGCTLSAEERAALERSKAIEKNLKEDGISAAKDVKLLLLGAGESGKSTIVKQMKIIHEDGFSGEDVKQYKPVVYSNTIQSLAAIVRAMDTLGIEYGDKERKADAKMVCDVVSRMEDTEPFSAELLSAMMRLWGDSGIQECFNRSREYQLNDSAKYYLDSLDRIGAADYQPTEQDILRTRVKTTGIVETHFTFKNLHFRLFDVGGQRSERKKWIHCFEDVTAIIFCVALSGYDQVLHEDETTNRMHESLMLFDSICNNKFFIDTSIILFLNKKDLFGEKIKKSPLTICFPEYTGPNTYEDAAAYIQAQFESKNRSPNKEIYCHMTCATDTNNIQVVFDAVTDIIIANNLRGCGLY
# RGS7-Gao = modulates binding of RGS7 to human Galphao; P09471; Multiplexed bead flow cytometry; actives lie on both sides; binding response (% of control), % at 10 µM; 0.35% of 220,000 active; in the data active = binding response below about 49% or above about 150%; inconclusive = no clear call, values can overlap the other calls; inactive = in between;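 note: fluorescent Galphao held in activated GDP-AlF4 state binding bead-coupled RGS7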
# Target sequence (P09471 whole entry, looked up): as above
# RGS8-Gao reg = human RGS8-Galphao interaction regulation | response (percent of control binding), % at 10 µM | 0.34% of 220,000 active | P09471 | multiplexed bead flow cytometry, RGS8-Galphao binding; actives lie on both sides; in the data active = response below about 60% or above about 140%; inactive = in between;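 note: Galphao activated as the GDP aluminium fluoride complex binding bead-coupled RGS8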
# Avidin fluor = avidin bead compound fluorescence profile | Avidin beads, compound fluorescence 488/530 nm, flow cytometry; stronger effect = higher value | fluorescence (KMESF) at 10 µM | 0.38% of 220,000 active | AID 1775; in the data active = fluorescence above about 47
# GSH fluor = GSH bead compound fluorescence profile | AID 1776 | 0.25% of 190,000 active | GSH beads flow cytometry, compound fluorescence 488/530 nm; stronger effect = higher value | fluorescence (KMESF) at 10 µM; in the data active = fluorescence above about 89;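 note: glutathione beads carrying GST-tagged Bcl family fusion proteins plus one bare bead set; values are compound well signal with DMSO vehicle wells as background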
# RGS4-Gao reg = human RGS4-Galphao interaction regulation; Multiplexed bead flow cytometry, RGS4-Galphao binding; actives lie on both sides; binding response (% of control), % at 10 µM; 0.33% of 220,000 active; AID 1415; in the data active = binding response below about 49% or above about 150%; inactive = in between;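 note: fluorescent Galphao activated with aluminum fluoride binding bead-coupled RGS4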
# * = called active by the depositor; ? = inconclusive; . = no result shown; [ ] = remark or other dose. An excerpt weighted towards active compounds, which were near 1.2% of everything screened.
SMILES,RGS16-Gao HTS,RGS7-Gao,RGS8-Gao reg,Avidin fluor,GSH fluor,RGS4-Gao reg
CC1=C(C(=O)Nc2ccccn2)C(c2cn(C)nc2C)C2=C(CCCC2=O)N1 (stereo unspecified),97.9,?,100.6,11,20,97.7
COc1ccc(-c2cc(N)n(S(=O)(=O)c3ccc(F)cc3)n2)cc1OC,101.3,100.2,100.3,6,19,101.1
Cc1ccc(S(=O)(=O)Nc2nc(C)c(NC(=O)OCCCl)s2)cc1,135.1,104.8,108.9,62*,27,120.5
CCOC(=O)C1(CC2CCCCO2)CCN(Cc2ccc(OC)cc2F)CC1 (stereo unspecified),105.7,104.7,102.8,2,10,101.7
CCOC(=O)NC(=O)CSc1nnnn1-c1ccccc1,123.3,135.1,104.1,109*,30,115.9
CCOC(=O)C1=NN(c2ccc(C)cc2)CC1C(=O)OC (stereo unspecified),108.2,97.4,102.3,6,11,98.7
O=C(O)C1CC=CCC1C(=O)Nc1cccc(Cl)c1 (stereo unspecified),102.4,102.3,105.3,7,277*,102.3
CN(CC(=O)NCCc1ccccc1)S(=O)(=O)c1ccccc1,102.0,?,102.7,12,16,104.2
O=C(Nc1ccc2c(c1)OCCO2)C1CCCN1S(=O)(=O)c1ccc(Cl)cc1 (stereo unspecified),100.8,101.5,101.0,7,261*,98.6
O=c1[nH]c(-c2ccccn2)nc2ccccc12,96.4,100.2,98.2,6,62,96.8
CCCC(=O)OCC(=O)Nc1cc(C(C)(C)C)nn1-c1ccccc1,117.6,112.5,103.0,14,91*,118.3
Cc1nnc(-c2cnn(C)c2N)n1Cc1ccccc1F,107.6,96.6,102.6,6,270*,103.8
O=C(O)CCNS(=O)(=O)c1ccc2ccccc2c1,102.2,100.5,101.3,39,15,101.0
Cc1c(NS(C)(=O)=O)c(=O)n(-c2ccccc2)n1C,99.1,100.6,111.8,5,252*,108.3
COc1ccc(Cn2c(C)nnc2-c2cnn(C)c2N)cc1OC,96.7,100.8,99.6,9,13,98.9
NCC12CC3CC(CC(O)(C3)C1)C2,102.3,101.4,102.8,7,262*,103.0
CC(=O)Nc1nonc1-c1nc2ccccc2n1CC1CC1,80.3,116.5,92.5,57*,13,100.8
Nc1ccc2nc(SCc3ccccc3F)sc2c1,104.7,?,99.3,11,.,105.7
Cn1c(=O)c2c(ncn2CC(=O)Nc2nccs2)n(C)c1=O,106.9,?,101.5,9,.,104.2
COCCNC(=O)C(c1c[nH]c2ccccc12)N(C(=O)c1snc(C(N)=O)c1N)c1cccc(OC)c1 (stereo unspecified),82.3,98.8,96.2,7,17,102.5
CCn1c(=O)c(C(=O)Nc2nc3ccccc3[nH]2)c(O)c2ccccc21,108.4,105.6,103.5,4,114*,105.0
OCCN1CCN(C(=S)Nc2cccc(C(F)(F)F)c2)CC1,107.4,?,99.2,8,.,105.4
CCC(=O)N1CCc2cc(Br)cc(S(=O)(=O)CCC(=O)NCc3ccco3)c21,100.5,101.3,99.7,51*,20,97.5
O=c1c(-c2ccnn2-c2ccccc2F)cnc2n1CCS2,96.9,101.8,101.4,7,249*,101.3
CN(CCO)C(=O)c1cccc2c1-c1ccccc1C2=O,102.8,103.7,99.4,8,259*,100.0
SMILES,RGS16-Gao HTS,RGS7-Gao,RGS8-Gao reg,Avidin fluor,GSH fluor,RGS4-Gao reg
CC(C)Cn1c(=O)[nH]c(=O)c2c(C(F)(F)F)cc(-c3ccccc3)nc21,99.1,?,100.8,.,.,97.0
COc1ccc2ccccc2c1CN1CCCC(CO)C1 (stereo unspecified),101.9,112.8,99.7,57*,18,101.0
COc1ccccc1NC(=S)N(CCCN1CCOCC1)Cc1cccs1,98.1,99.1,97.3,13,12,100.1
COC(=O)Nc1ccc2c(c1)OCO2,91.5,87.4,95.3,4,100*,84.2
Cn1c(=O)c2c(nc(Br)n2Cc2nnc(N)s2)n(C)c1=O,91.7,?,91.1,7,.,91.5
O=C(OCc1ccccc1)C1=NNC2C(=O)N(Cc3ccccc3)C(=O)C12 (stereo unspecified),96.1,?,100.7,10,21,98.2
O=C(COc1ccc2ccc(=O)oc2c1)N1CCc2ccccc21,101.3,?,99.3,11,17,100.2
Cc1ccc(-c2nc3sc4c(c3c(=O)n2N)CC(C)(C)OC4)cc1,105.9,103.3,99.5,55*,25,99.8
CC1Cc2ccccc2N1C(=O)CSc1nnnn1C (stereo unspecified),37.5,101.7,94.1,3,251*,94.5
O=C(Cn1c2ccccc2c(=O)c2cc([N+](=O)[O-])ccc21)Nc1ccccc1Cl,113.1,120.3,99.2,35,34,111.3
Cc1ccccc1CS(=O)(=O)c1nnc([C@H](Cc2ccccc2)NC(=O)OC(C)(C)C)o1,92.3,131.7,93.6,48*,6,115.8
CCn1c(SCC(=O)C(C)(C)C)nnc1-c1cnccn1,73.6,85.7,99.2,4,95*,91.6
Cc1cccc(-c2c3c(=O)n(C)c(=O)n(C)c3cn2CC2CCCO2)c1 (stereo unspecified),86.5,99.0,92.6,6,261*,83.6
COc1ccc(OC)c(NS(=O)(=O)c2ccc(Cl)nc2)c1,87.0,101.2,96.0,0,6,99.9
Nc1nc2ccc(O)cc2s1,102.3,101.3,101.8,5,187*,95.4
Cn1ncc(Cl)c1C(=O)Nc1sc2c(c1C(N)=O)CCC2,94.6,87.6,102.6,6,99*,90.2
COc1cc(C(=O)NCCc2ccc3c(c2)OCCO3)ccc1OCC(=O)N1CCOCC1,115.3,119.3,103.2,68*,18,107.2
CCOc1ccccc1N1CC(C(=O)Nc2cccc(S(=O)(=O)N3CCCCC3)c2)CC1=O (stereo unspecified),102.6,?,99.7,54*,13,111.6
COc1cccc(N2CCN(C(=O)c3c(C)nn(-c4ccccc4)c3C)CC2)c1,130.1,111.3,110.8,18,17,113.5
CC(C)=NOc1cc(NC(=O)CCl)cc([N+](=O)[O-])c1,106.2,99.7,102.0,4,13,101.3
CCC(CC)C(=O)NCCc1ccc(OC)c(OC)c1,103,101,101,35,10,102
CCOC(=O)c1sc(N)c(C(=O)Nc2ccccc2OC)c1C,78.4,120.4,93.0,20,11,100.3
O=C(NC(=O)N1CCN(c2ccc([N+](=O)[O-])cn2)CC1)c1c(Cl)cccc1Cl,132.8,?,117.3,49*,.,138.6
COc1cc(/C=C2\C(=O)N(c3ccc(NC(C)=O)cc3)N=C2c2ccccc2)ccc1O,103.5,?,92.9,131*,15,133.4

# From PubChem
